MEKK2mut PB1 HTS: signal of MEK5 binding to mutant human MEKK2 PB1 domain | bead flow cytometry, Alexa488-MEK5 binding to MEKK2 mutant | percent response, % at 10 µM | actives 0.35% (n = 290,000); in the data active = percent response above about 24%, passing the limit was not always enough
MEKK3 PB1 HTS: MEKK3-MEK5 PB1 interaction, increase or decrease. binding response (% of control), % at 10 µM. actives 1.4% (n = 290,000). bead-based flow cytometry, Alexa488-MEK5 binding to MEKK3; actives lie on both sides; 0 = blocked by unlabeled MEK5, 100 = vehicle;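 active = binding response more than 3 SD above or below the average of its plate-row segment, actives on both sides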;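 also: Alexa488 bead fluorescence after subtracting the streptavidin-only scavenger bead signal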
MEKK2 WT-MEK5: raises or lowers MEK5 binding to wildtype human MEKK2 PB1 domain; Q9Y2U5; actives 1.1% (n = 290,000); binding response (% of control), % at 10 µM; bead flow cytometry, Alexa488-MEK5 binding to MEKK2 WT; actives lie on both sides; in the data active = binding response below about 67% or above about 130%
UBC13 polyUb: inhibitors of human UBC13 polyubiquitin chain formation; actives 0.47% (n = 330,000); TR-FRET; AID 485273; inhibition, % at 20 µM; P61088; in the data active = inhibition above about 45%, passing the limit was not always enough
Target sequence (P61088 whole entry, looked up): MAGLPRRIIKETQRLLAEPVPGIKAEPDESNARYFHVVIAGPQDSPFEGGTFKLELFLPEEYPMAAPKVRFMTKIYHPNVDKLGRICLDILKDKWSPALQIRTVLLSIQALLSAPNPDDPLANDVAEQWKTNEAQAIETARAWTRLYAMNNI
MEKK2wt confirm: raises or lowers MEK5 binding to wildtype human MEKK2, retest | shares compounds with MEKK3 PB1 HTS | bead flow cytometry, Alexa488-MEK5 binding to MEKK2 WT; actives lie on both sides | binding response (% of control), % at 10 µM | actives 2.4% (n = 5,900) | AID 1892; in the data active = binding response below about 16% or above about 210%; inactive = in between
MEKK2mut-MEK5: signal of MEK5 binding to mutant human MEKK2, retest; shares compounds with MEKK3 PB1 HTS; bead flow cytometry, Alexa488-MEK5 binding to MEKK2 mutant; percent response, % at 10 µM; actives 2% (n = 5,900); in the data active = percent response mostly above about 71%, no sharp cut-off; inactive = mostly below about 38%;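 also: higher means compound restores mutant binding toward wildtype level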
MEKK3-MEK5 inh: MEKK3-MEK5 PB1 inhibition, single concentration confirmation; binding response (% of control), % at 10 µM; shares compounds with MEKK3 PB1 HTS; actives 1.8% (n = 5,900); AID 1894; bead flow cytometry, Alexa488-MEK5 binding to MEKK3; active compounds read low;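 active = binding response below 72% of control, or above a set upper limit, though filed actives all read lower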;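 also: 100% = DMSO only wells and 0% = binding blocked by excess unlabeled MEK5; lower values mean stronger disruption of MEK5 binding to MEKK3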
* = called active by the depositor; [ ] = another dose, or the depositor's remark. In the library only some 2.3% were active in any assay of this set; here they are far more common.

CC(C)(C)NC(=O)COc1ccc(CNCc2cccnc2)cc1 was read as MEKK2mut PB1 HTS -10, MEKK3 PB1 HTS 56*[inhibitor], MEKK2 WT-MEK5 71, UBC13 polyUb 20, MEKK2wt confirm 98, MEKK2mut-MEK5 -2 and MEKK3-MEK5 inh 101.
`CCN(CC(=O)Nc1ccc(NC(C)=O)cc1)C(=O)c1n[nH]c(=O)c2ccccc12` gave MEKK2mut PB1 HTS -34, MEKK3 PB1 HTS 55*[inhibitor], MEKK2 WT-MEK5 72, UBC13 polyUb 2, MEKK2wt confirm 100, MEKK2mut-MEK5 4 and MEKK3-MEK5 inh 103.
`COc1ccc(CCC(=O)Nc2ccc(-c3noc(-c4ccc(OC)c(OC)c4)n3)cc2)cc1` gave MEKK2mut PB1 HTS 6, MEKK3 PB1 HTS 124*, MEKK2 WT-MEK5 123, UBC13 polyUb -5, MEKK2wt confirm 111, MEKK2mut-MEK5 3 and MEKK3-MEK5 inh 106.
For CC(C)(C)c1n[nH]c(=S)n(/N=C/c2cccs2)c1=O the results were MEKK2mut PB1 HTS 0, MEKK3 PB1 HTS 147*, MEKK2 WT-MEK5 109, UBC13 polyUb -9, MEKK2wt confirm 104, MEKK2mut-MEK5 15 and MEKK3-MEK5 inh 104.
Cc1ccc(-c2nnn(CC(=O)N(c3ccccc3)C(C(=O)NCC3CCCO3)c3cccs3)n2)o1 (centres undefined) was read as MEKK2mut PB1 HTS -13, MEKK3 PB1 HTS 70, MEKK2 WT-MEK5 75 and UBC13 polyUb -8.
Screening N/C(=N\N=C\c1ccco1)SC1CC(=O)N(c2ccccc2)C1=O (centres undefined) returned MEKK2mut PB1 HTS -6, MEKK3 PB1 HTS 94, MEKK2 WT-MEK5 92 and UBC13 polyUb 6.
C[C@H](CO)N1C[C@H](C)[C@H](CN(C)Cc2ccncc2)Oc2ccc(NC(=O)Nc3ccc(C(F)(F)F)cc3)cc2CC1=O was read as UBC13 polyUb 24.
CC(=O)N1CCN(C(=O)CCC(=O)O)CC1 was read as MEKK2mut PB1 HTS -6, MEKK3 PB1 HTS 19*[inhibitor], MEKK2 WT-MEK5 7.0*[inhibitor], UBC13 polyUb -7, MEKK2wt confirm 105, MEKK2mut-MEK5 8 and MEKK3-MEK5 inh 107.
Screening O=C(NCCCN1CCCC1=O)c1cccc(S(=O)(=O)N2CCCCC2)c1 returned UBC13 polyUb -2.
`CN1CCCC(CN2c3ccccc3Sc3ccccc32)C1` (centres undefined) gave MEKK2mut PB1 HTS 14, MEKK3 PB1 HTS 101, MEKK2 WT-MEK5 133 and UBC13 polyUb 38.
COc1ccc(CC(=O)Nc2cc(Cl)ccc2N2CCCC2)cc1 was read as MEKK2mut PB1 HTS 3, MEKK3 PB1 HTS 103, MEKK2 WT-MEK5 101 and UBC13 polyUb -1.
`O=C(CSc1ccccc1)N1CCN(c2ccc(F)cc2)CC1` gave UBC13 polyUb 8.
For Cc1csc2nc(NC(=O)c3ccccc3)sc(=O)c12 the results were MEKK2mut PB1 HTS 27, MEKK3 PB1 HTS 130*, MEKK2 WT-MEK5 116, UBC13 polyUb 5, MEKK2wt confirm 100, MEKK2mut-MEK5 3 and MEKK3-MEK5 inh 100.
`CC1(C)C(=O)NCCN1C(=O)CC1C(=O)NCCN1Cc1cccc(C(F)(F)F)c1` (centres undefined) gave MEKK2mut PB1 HTS 6, MEKK3 PB1 HTS 105, MEKK2 WT-MEK5 104 and UBC13 polyUb 4.
Screening O=C(NNc1nc(-c2ccccc2)cs1)c1cccs1 returned MEKK2mut PB1 HTS -35, MEKK3 PB1 HTS 69*[inhibitor], MEKK2 WT-MEK5 76, UBC13 polyUb -9, MEKK2wt confirm 100, MEKK2mut-MEK5 0 and MEKK3-MEK5 inh 104.
Screening COc1cc(OC)c(CN2CCc3c([nH]c4ccccc34)C2)cc1Br returned MEKK2mut PB1 HTS 30*, MEKK3 PB1 HTS 103, MEKK2 WT-MEK5 122, UBC13 polyUb 10, MEKK2wt confirm 128, MEKK2mut-MEK5 15 and MEKK3-MEK5 inh 107.
Screening Cc1ccccc1C(=O)N(Cc1nc2ccccc2c(=O)[nH]1)C1CCCC1 returned MEKK2mut PB1 HTS 0, MEKK3 PB1 HTS 128*, MEKK2 WT-MEK5 113, UBC13 polyUb 8, MEKK2wt confirm 99, MEKK2mut-MEK5 0 and MEKK3-MEK5 inh 102.
`CCCNC(=O)C1CCN(S(=O)(=O)c2c(C)noc2/C=C\c2ccc(OC)cc2)CC1` gave MEKK2mut PB1 HTS 11, MEKK3 PB1 HTS 110, MEKK2 WT-MEK5 113 and UBC13 polyUb -4.
For Cc1c(Br)c(C(F)(F)F)nn1CC(=O)NCc1ccccc1 the results were MEKK2mut PB1 HTS 0, MEKK3 PB1 HTS 132*, MEKK2 WT-MEK5 102, UBC13 polyUb 4, MEKK2wt confirm 91, MEKK2mut-MEK5 -6 and MEKK3-MEK5 inh 93.
`CCCN(Cc1ccc(C)cc1)C(=O)c1ccc(CNS(=O)(=O)c2ccc(C(C)=O)cc2)cc1` gave UBC13 polyUb 12.
`COc1cc(CN(C)CC2CCCN(CCc3ccccc3F)C2)cc(Cl)c1OC` (centres undefined) gave MEKK2mut PB1 HTS 4, MEKK3 PB1 HTS 103, MEKK2 WT-MEK5 122 and UBC13 polyUb 8.
N=C(N)c1ccc(OCCCCCOc2ccc(C(=N)N)cc2)cc1 was read as MEKK2mut PB1 HTS 12, MEKK3 PB1 HTS 69, MEKK2 WT-MEK5 150*, UBC13 polyUb 14, MEKK2wt confirm 97, MEKK2mut-MEK5 -14 and MEKK3-MEK5 inh 66*.
For Cn1c(=O)[nH]c(=O)c2c1nc(NC1CCCC1)n2Cc1ccccc1 the results were MEKK2mut PB1 HTS 5, MEKK3 PB1 HTS 104, MEKK2 WT-MEK5 104 and UBC13 polyUb 2.
`Cc1ccc(NC(=O)COc2ccccc2C(=O)Nc2ccccc2)cc1Cl` gave MEKK2mut PB1 HTS 68*, MEKK3 PB1 HTS 103, MEKK2 WT-MEK5 146*, UBC13 polyUb -1, MEKK2wt confirm 138, MEKK2mut-MEK5 12 and MEKK3-MEK5 inh 106.
Screening Nc1c(Cl)cnn(-c2ccccc2)c1=O returned UBC13 polyUb -2.
Screening CCOC(=O)c1c(-c2ccccc2)oc2ccc(OCC)cc12 returned MEKK2mut PB1 HTS 0, MEKK3 PB1 HTS 102, MEKK2 WT-MEK5 103 and UBC13 polyUb 36.
For O=C(COc1ccc(Cl)cc1Cl)OCC(=O)N1CCCc2ccccc21 the results were MEKK2mut PB1 HTS 5, MEKK3 PB1 HTS 97, MEKK2 WT-MEK5 82 and UBC13 polyUb 6.
Screening Cc1cc(C)c(NC(=O)C2CCCN2C(=O)NC2CCCCC2)c(C)c1 (centres undefined) returned MEKK2mut PB1 HTS 6, MEKK3 PB1 HTS 125*, MEKK2 WT-MEK5 102, UBC13 polyUb 7, MEKK2wt confirm 108, MEKK2mut-MEK5 3 and MEKK3-MEK5 inh 105.
